T cruzi growth-1 = T. cruzi intracellular proliferation inhibitors, primary screen, cell-based, beta-gal Tulahuen parasites, NIH3T3 host, luminescence. T. cruzi beta-gal in NIH3T3, GalScreen luminescence, 90 h. inhibition, % at 8.34 µM. actives 5.9% (n = 77,000);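 active means mean inhibition above about 93%, with at least 55% of replicates each passing it, limit read from the data, passing the limit was not always enough; inconclusive means only one of those two conditions holds; inactive means neither condition holds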
Pf Dd2 growth = P. falciparum Dd2 growth inhibitors, primary screen, SYBR Green fluorescence, single dose replicates; 72 h; active compounds read low; activity change, % at 10 µM; actives 2.3% (n = 94,000); AID 1159554, 2015; in the data active means activity change below about -80%; inconclusive means no clear call, values can overlap the other calls
C diff HTS = C. difficile growth inhibitors, primary screen, HTS | Clostridium difficile clinical isolate growth, OD600, 24 h; active compounds read low | growth activity, negative = inhibition, % at 16 µg/mL (by protocol) | actives 0.25% (n = 86,000);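 active means mean growth activity at or below -80% and every replicate also at or below -80%; inconclusive means mean at or below -80% but some replicate above -80%; inactive means mean growth activity above -80%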;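 further: 0% = DMSO wells and -100% = levofloxacin 16 µg/mL wells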
T cruzi growth-2 = T. cruzi intracellular proliferation inhibitors, confirmation, cell-based, NIH3T3 host, beta-gal parasite, luminescence, cherry-pick; actives 72% (n = 5,600); inhibition, % at 8.35 µM; T. cruzi beta-gal in NIH3T3, GalScreen luminescence, 90 h; shares compounds with T cruzi growth-1;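 active means mean replicate inhibition above about 95% and at least 55% of replicates individually reaching it, limit read from the data; inconclusive means only one of the two criteria is met; inactive means neither criterion is met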
T cruzi growth-3 = inhibitors of intracellular T. cruzi replication, confirmation, NIH3T3 host cells, beta-gal parasites, cherry-pick, set 2. shares compounds with T cruzi growth-1. T. cruzi beta-gal in NIH3T3, GalScreen luminescence, 90 h. inhibition, % at 2.09 µM. actives 21% (n = 5,600). AID 651740, 2012;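 active means mean inhibition above about 95%, with at least 55% of replicates also reaching it, limit read from the data; inconclusive means meets just one of the two conditions; inactive means meets neither condition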;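 further: plate controls were neutral control median for no effect and positive control median for full effect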
NIH3T3 tox = cytotoxicity in mouse NIH/3T3 fibroblasts, confirmation, cytotoxicity control for T. cruzi proliferation inhibitor project, cell-based, cherry-pick, single point; cytotoxicity (signal decrease), % at 8.35 µM; actives 14% (n = 5,600); NIH/3T3 viability, CellTiter-Glo ATP luminescence, 90 h; shares compounds with T cruzi growth-1;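 active means mean signal decrease across replicates above about 35% based on untreated-well scatter, with enough replicates individually passing, limit read from the data; inconclusive means no rule stated though some were filed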;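 further: 0% = median of neutral control wells and 100% = median of positive control wells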
3T3 cytotox 2 = NIH/3T3 fibroblast cytotoxicity, confirmation, cytotoxicity control, cell-based, cherry-pick, single point, set 2; inhibition, % at 24.9 µM; NIH/3T3 viability, CellTiter-Glo ATP luminescence, 90 h; actives 56% (n = 5,600); shares compounds with T cruzi growth-1;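 active means mean loss of cell viability signal at or above a set limit, and enough replicates individually reaching it; inconclusive means meets only the mean limit or only the replicate share; inactive means meets neither condition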;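 further: 0% = median of neutral control wells and 100% = median of positive control wells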
* hit, by the source's call. This is a sample that favours compounds with a hit; in the whole collection about 6.7% have one here.

Screening C[C@@H]1CN([C@@H](C)CO)S(=O)(=O)c2ccc(C#CC3CC3)cc2O[C@@H]1CN(C)C(=O)c1cccc(F)c1 returned Pf Dd2 growth -50 and C diff HTS 8.
`Cc1noc(C)c1S(=O)(=O)Nc1ccc2c(c1)C(=O)N([C@H](C)CO)C[C@H](C)[C@H](CN(C)Cc1ccc(C(=O)O)cc1)OCCCC[C@@H](C)O2` gave T cruzi growth-1 19, Pf Dd2 growth 12 and C diff HTS -7.
Cc1ccc(S(=O)(=O)Nc2ccc3c(c2)C(=O)N([C@H](C)CO)C[C@H](C)[C@H](CN(C)S(=O)(=O)c2ccccc2)OCCCC[C@H](C)O3)cc1 was read as T cruzi growth-1 113*, Pf Dd2 growth -62, C diff HTS -6, T cruzi growth-2 113*, T cruzi growth-3 39, NIH3T3 tox -1 and 3T3 cytotox 2 -5.
O=C(NC[C@H]1N[C@H](CO)[C@@H]1c1ccc(-c2ccccc2F)cc1)c1ccccc1 was read as T cruzi growth-1 inconclusive, Pf Dd2 growth 2, C diff HTS 36, T cruzi growth-2 96*, T cruzi growth-3 11, NIH3T3 tox 2 and 3T3 cytotox 2 105*.
Screening CCCN(C)C[C@H]1Oc2cc(-c3cccc(OC)c3)ccc2S(=O)(=O)N([C@H](C)CO)C[C@H]1C returned T cruzi growth-1 59, Pf Dd2 growth -36 and C diff HTS 4.
`CS(=O)(=O)Nc1ccc2c(c1)[C@@H]1C[C@@H](CC(=O)N3CCOCC3)O[C@H](CO)[C@@H]1O2` gave T cruzi growth-1 -1, Pf Dd2 growth 9 and C diff HTS 0.
COc1ccccc1NC(=O)N1CC[C@H]2[C@@H]1c1cc(C#Cc3ccc(F)cc3)ccc1N(C)[C@H]2CO was read as T cruzi growth-1 108*, Pf Dd2 growth -78, C diff HTS 3, T cruzi growth-2 106*, T cruzi growth-3 116*, NIH3T3 tox 3 and 3T3 cytotox 2 5.
Cc1noc(C)c1NC(=O)N(C)C[C@@H]1Oc2ncc(C#CC3CCCC3)cc2C(=O)N([C@@H](C)CO)C[C@H]1C was read as T cruzi growth-1 87, Pf Dd2 growth 3 and C diff HTS -8.
For C[C@H]1CCCCO[C@H](CN(C)Cc2ccc(C(=O)O)cc2)[C@@H](C)CN([C@@H](C)CO)C(=O)c2cc(NC(=O)Nc3cccc4ccccc34)ccc2O1 the results were T cruzi growth-1 19, Pf Dd2 growth 67 and C diff HTS 2.
Screening Cc1cc(C(=O)Nc2cccc3c2O[C@@H](CN(C)S(=O)(=O)c2ccc(F)cc2)[C@H](C)CN([C@H](C)CO)C3=O)n(C)n1 returned T cruzi growth-1 32, Pf Dd2 growth 4 and C diff HTS 1.
`C[C@H]1CN([C@@H](C)CO)C(=O)c2cc(C#Cc3ccncc3)cnc2O[C@H]1CN(C)CC1CCCC1` gave Pf Dd2 growth 21 and C diff HTS 9.
`Cc1ccccc1S(=O)(=O)N1CCCCN2[C@@H](CO)[C@H](c3ccc(-c4cncnc4)cc3)[C@@H]2C1` gave T cruzi growth-1 117*, Pf Dd2 growth -28, C diff HTS -1, T cruzi growth-2 73, T cruzi growth-3 22, NIH3T3 tox 11 and 3T3 cytotox 2 inconclusive.
For C[C@H]1CCCCO[C@@H](CN(C)C(=O)Nc2ccc(C(F)(F)F)cc2)[C@@H](C)CN([C@@H](C)CO)C(=O)c2cc(N(C)C)ccc2O1 the results were T cruzi growth-1 inconclusive, Pf Dd2 growth 34, C diff HTS 2, T cruzi growth-2 103*, T cruzi growth-3 50, NIH3T3 tox -8 and 3T3 cytotox 2 20.
COc1ccc(C#Cc2ccc([C@H]3[C@H](CO)N4CCCCN(C(=O)Nc5ccc(F)cc5)C[C@@H]34)cc2)cc1 was read as T cruzi growth-1 63, Pf Dd2 growth -55 and C diff HTS 4.

Assay outcomes: PubChem, Broad Institute
